We go through six sequences from paper PMC5349851, “Combinatorial bZIP dimers display complex DNA-binding specificity landscapes”.

Some targets named below: ATF3;CEBPA (Homo sapiens;Homo sapiens, UniProt P18847;P49715 77-150;273-345, |); JUN;CEBPG (Homo sapiens;Homo sapiens, UniProt P05412;P53567 243-316;52-130, |); JUN;CEBPA (Homo sapiens;Homo sapiens, UniProt P05412;P49715 243-316;273-345, |); BATF3;CEBPA (Homo sapiens;Homo sapiens, UniProt Q9NR55;P49715 26-99;273-345, |); JUNB;CEBPA (Homo sapiens;Homo sapiens, UniProt P17275;P49715 259-332;273-345, |); FOS;CEBPG (Homo sapiens;Homo sapiens, UniProt P01100;P53567 128-201;52-130, |); CEBPA;CEBPA (Homo sapiens;Homo sapiens, UniProt P49715;P49715 273-345;273-345, |); JUN;ATF3 (Homo sapiens;Homo sapiens, UniProt P05412;P18847 243-316;77-150, |); JUN;JUN (Homo sapiens;Homo sapiens, UniProt P05412;P05412 243-316;243-316, |); ATF4;CEBPG (Homo sapiens;Homo sapiens, UniProt P18848;P53567 269-346;52-130, |); ATF4;CEBPA (Homo sapiens;Homo sapiens, UniProt P18848;P49715 269-346;273-345, |); ATF4;ATF4 (Homo sapiens;Homo sapiens, UniProt P18848;P18848 269-346;269-346, |); BATF3;ATF4 (Homo sapiens;Homo sapiens, UniProt Q9NR55;P18848 26-99;269-346, |).

Common to all, as to assay: SELEX-seq (CSI, HT-SELEX, round 3); SELEX-seq: 1x PBS (10 mM phosphate, 137 mM NaCl, 2.7 mM KCl) pH 7.6, 2.5 mM DTT, 50 ng/ul poly dI-dC, 0.1% BSA, 50 nM biotinylated bZIP (1:3 with partner for heterodimers), 100 nM library, room temperature, 1 h, 3 rounds; high values mean tight binding
What all share (settings): protein: recombinant;recombinant; copies: 1;1; dsDNA, one strand shown

The target of the next assay is T1, ATF3;CEBPG (Homo sapiens;Homo sapiens, UniProt P18847;P53567 77-150;52-130, |).
T1 sequence 1: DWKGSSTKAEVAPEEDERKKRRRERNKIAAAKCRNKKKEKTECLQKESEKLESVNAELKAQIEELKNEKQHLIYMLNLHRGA
T1 sequence 2: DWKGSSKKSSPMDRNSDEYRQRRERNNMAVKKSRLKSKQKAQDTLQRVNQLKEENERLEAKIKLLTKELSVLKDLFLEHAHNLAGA

The target of the next assay is T2, BATF3;CEBPG (Homo sapiens;Homo sapiens, UniProt Q9NR55;P53567 26-99;52-130, |).
T2 sequence 1: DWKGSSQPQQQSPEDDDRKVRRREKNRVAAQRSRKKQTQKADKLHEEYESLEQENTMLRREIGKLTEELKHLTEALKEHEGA
T2 sequence 2: T1 sequence 2

A further assay deals with T3, ATF3;ATF3 (Homo sapiens;Homo sapiens, UniProt P18847;P18847 77-150;77-150, |).
T3 sequence 1: T1 sequence 1
T3 sequence 2: T1 sequence 1

In a further assay the target is T4, BATF;CEBPG (Homo sapiens;Homo sapiens, UniProt Q16520;P53567 17-90;52-130, |).
T4 sequence 1: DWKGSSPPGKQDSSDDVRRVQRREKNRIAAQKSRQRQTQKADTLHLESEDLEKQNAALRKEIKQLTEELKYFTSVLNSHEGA
T4 sequence 2: T1 sequence 2

The target in another assay is T5, FOSL1;CEBPG (Homo sapiens;Homo sapiens, UniProt P15407;P53567 96-169;52-130, |).
T5 sequence 1: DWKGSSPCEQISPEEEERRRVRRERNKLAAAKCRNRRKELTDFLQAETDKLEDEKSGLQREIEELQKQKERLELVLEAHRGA
T5 sequence 2: T1 sequence 2

Another assay concerns the target T6, CEBPG;CEBPG (Homo sapiens;Homo sapiens, UniProt P53567;P53567 52-130;52-130, |).
T6 sequence 1: T1 sequence 2
T6 sequence 2: T1 sequence 2

A further assay addresses T7, BATF3;ATF3 (Homo sapiens;Homo sapiens, UniProt Q9NR55;P18847 26-99;77-150, |).
T7 sequence 1: T2 sequence 1
T7 sequence 2: T1 sequence 1

Sequence of FOS;CEBPG (P01100 other isoform, or with tags, fused parts or gaps |): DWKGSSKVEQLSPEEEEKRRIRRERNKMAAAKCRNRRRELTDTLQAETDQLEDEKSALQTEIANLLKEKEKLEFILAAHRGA
Sequence of JUN;ATF3 (P05412 other isoform, or with tags, fused parts or gaps |): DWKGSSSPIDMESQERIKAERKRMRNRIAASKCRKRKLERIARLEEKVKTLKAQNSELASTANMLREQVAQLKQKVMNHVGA
Sequence of JUN;JUN (P05412 other isoform, or with tags, fused parts or gaps |, chain 1 of 2): as the sequence (P05412 other isoform, or with tags, fused parts or gaps |) above
Sequence of JUN;JUN (P05412 other isoform, or with tags, fused parts or gaps |, chain 2 of 2): as the sequence (P05412 other isoform, or with tags, fused parts or gaps |) above
Sequence of JUN;CEBPA (P05412 other isoform, or with tags, fused parts or gaps |, chain 1 of 2): as the sequence (P05412 other isoform, or with tags, fused parts or gaps |) above
Sequence of JUN;CEBPA (P49715 other isoform, or with tags, fused parts or gaps |, chain 2 of 2): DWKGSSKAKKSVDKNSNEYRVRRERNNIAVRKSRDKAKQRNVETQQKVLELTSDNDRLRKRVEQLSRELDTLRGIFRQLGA
Sequence of ATF4;CEBPG (P18848 other isoform, or with tags, fused parts or gaps |): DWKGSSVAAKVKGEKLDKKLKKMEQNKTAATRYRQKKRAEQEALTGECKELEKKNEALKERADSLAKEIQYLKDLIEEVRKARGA
Sequence of ATF4;CEBPA (P18848 other isoform, or with tags, fused parts or gaps |, chain 1 of 2): as the sequence (P18848 other isoform, or with tags, fused parts or gaps |) above
Sequence of ATF4;CEBPA (P49715 other isoform, or with tags, fused parts or gaps |, chain 2 of 2): as the sequence (P49715 other isoform, or with tags, fused parts or gaps |, chain 2 of 2) above
Sequence of ATF4;ATF4 (P18848 other isoform, or with tags, fused parts or gaps |, chain 1 of 2): as the sequence (P18848 other isoform, or with tags, fused parts or gaps |) above
Sequence of ATF4;ATF4 (P18848 other isoform, or with tags, fused parts or gaps |, chain 2 of 2): as the sequence (P18848 other isoform, or with tags, fused parts or gaps |) above
Sequence of JUNB;CEBPA (P17275 other isoform, or with tags, fused parts or gaps |, chain 1 of 2): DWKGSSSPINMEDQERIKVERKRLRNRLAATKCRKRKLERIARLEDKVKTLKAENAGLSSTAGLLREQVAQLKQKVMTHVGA
Sequence of JUNB;CEBPA (P49715 other isoform, or with tags, fused parts or gaps |, chain 2 of 2): as the sequence (P49715 other isoform, or with tags, fused parts or gaps |, chain 2 of 2) above
Sequence of BATF3;CEBPA (P49715 other isoform, or with tags, fused parts or gaps |): as the sequence (P49715 other isoform, or with tags, fused parts or gaps |, chain 2 of 2) above
Sequence of CEBPA;CEBPA (P49715 other isoform, or with tags, fused parts or gaps |, chain 1 of 2): as the sequence (P49715 other isoform, or with tags, fused parts or gaps |, chain 2 of 2) above
Sequence of CEBPA;CEBPA (P49715 other isoform, or with tags, fused parts or gaps |, chain 2 of 2): as above

With ATGACGTCAT, the binding signal was 0.268 relative CSI intensity (max = 1) in the assay with ATF3;CEBPG; 1 relative CSI intensity (max = 1) with ATF3;CEBPA; 0.705 relative CSI intensity (max = 1) with JUN;CEBPG; 1 relative CSI intensity (max = 1) with JUN;CEBPA; 0.108 relative CSI intensity (max = 1) with BATF3;CEBPG; 0.0986 relative CSI intensity (max = 1) in the assay with BATF3;CEBPA. Further, the binding signal with ATF3;ATF3 is 1 relative CSI intensity (max = 1); in the assay with JUNB;CEBPA it was 0.0515 relative CSI intensity (max = 1); with BATF;CEBPG it was 0.12 relative CSI intensity (max = 1); with FOSL1;CEBPG, 0.43 relative CSI intensity (max = 1); with FOS;CEBPG it was 0.508 relative CSI intensity (max = 1); with CEBPG;CEBPG, 0.00362 relative CSI intensity (max = 1). The binding signal was 0.015 relative CSI intensity (max = 1) with CEBPA;CEBPA; 0.367 relative CSI intensity (max = 1) with JUN;ATF3; 1 relative CSI intensity (max = 1) in the assay with JUN;JUN; 0.465 relative CSI intensity (max = 1) in the assay with ATF4;CEBPG; 0.584 relative CSI intensity (max = 1) with ATF4;CEBPA; 1 relative CSI intensity (max = 1) in the assay with ATF4;ATF4. Moreover, the figures for the binding signal with BATF3;ATF3 and with BATF3;ATF4 were 0.146 relative CSI intensity (max = 1) and 0.748 relative CSI intensity (max = 1), respectively.

Take ATGACGTAAT: the binding signal was 0.53 relative CSI intensity (max = 1) with ATF3;CEBPG; 0.606 relative CSI intensity (max = 1) with ATF3;CEBPA; 0.246 relative CSI intensity (max = 1) in the assay with JUN;CEBPG; 0.286 relative CSI intensity (max = 1) with JUN;CEBPA; 0.306 relative CSI intensity (max = 1) with BATF3;CEBPG; 0.226 relative CSI intensity (max = 1) with BATF3;CEBPA. For the same sequence, the binding signal with ATF3;ATF3 was 0.196 relative CSI intensity (max = 1); with JUNB;CEBPA it was 0.144 relative CSI intensity (max = 1); with BATF;CEBPG, 0.22 relative CSI intensity (max = 1); with FOSL1;CEBPG, 0.318 relative CSI intensity (max = 1); in the assay with FOS;CEBPG it was 0.482 relative CSI intensity (max = 1); with CEBPG;CEBPG it was 0.0508 relative CSI intensity (max = 1). For the same sequence, the binding signal with CEBPA;CEBPA is 0.0784 relative CSI intensity (max = 1); with JUN;ATF3, 0.313 relative CSI intensity (max = 1); with JUN;JUN, 0.091 relative CSI intensity (max = 1); in the assay with ATF4;CEBPG it was 0.652 relative CSI intensity (max = 1); with ATF4;CEBPA, 0.695 relative CSI intensity (max = 1); with ATF4;ATF4 it was 0.00204 relative CSI intensity (max = 1). Besides, the binding signal in the assay with BATF3;ATF3 is 0.0292 relative CSI intensity (max = 1); with BATF3;ATF4, 0.048 relative CSI intensity (max = 1).

Take ATGACGGAAT: the binding signal with ATF3;CEBPG was 0.0128 relative CSI intensity (max = 1); with ATF3;CEBPA it was 0.105 relative CSI intensity (max = 1); with JUN;CEBPG, 0.0184 relative CSI intensity (max = 1); with JUN;CEBPA, 0.00425 relative CSI intensity (max = 1); with BATF3;CEBPG it was 0.00179 relative CSI intensity (max = 1); with ATF3;ATF3, 0.00639 relative CSI intensity (max = 1). The binding signal with JUNB;CEBPA was 0.00413 relative CSI intensity (max = 1); in the assay with BATF;CEBPG it was 0.00661 relative CSI intensity (max = 1); in the assay with FOS;CEBPG, 0.0215 relative CSI intensity (max = 1); with JUN;ATF3, 0.0994 relative CSI intensity (max = 1); with JUN;JUN, 0.0116 relative CSI intensity (max = 1); with ATF4;CEBPG, 0.0162 relative CSI intensity (max = 1). The figures for the binding signal with ATF4;CEBPA, with BATF3;ATF3 and in the assay with BATF3;ATF4 were 0.133 relative CSI intensity (max = 1), 0.00122 relative CSI intensity (max = 1) and 0.00174 relative CSI intensity (max = 1), respectively.

For ATGATGCAAT, the binding signal with ATF3;CEBPG was 0.538 relative CSI intensity (max = 1); in the assay with ATF3;CEBPA it was 0.655 relative CSI intensity (max = 1); with JUN;CEBPG, 0.445 relative CSI intensity (max = 1); in the assay with JUN;CEBPA, 0.679 relative CSI intensity (max = 1); with BATF3;CEBPG, 0.78 relative CSI intensity (max = 1); in the assay with BATF3;CEBPA, 0.725 relative CSI intensity (max = 1). The binding signal is 0.00513 relative CSI intensity (max = 1) in the assay with ATF3;ATF3; 0.927 relative CSI intensity (max = 1) with JUNB;CEBPA; 0.553 relative CSI intensity (max = 1) with BATF;CEBPG; 0.498 relative CSI intensity (max = 1) with FOSL1;CEBPG; 0.64 relative CSI intensity (max = 1) with FOS;CEBPG; 0.133 relative CSI intensity (max = 1) with CEBPG;CEBPG. Besides, the binding signal in the assay with CEBPA;CEBPA is 0.124 relative CSI intensity (max = 1); in the assay with JUN;ATF3 it was 0.136 relative CSI intensity (max = 1); in the assay with JUN;JUN, 0.00263 relative CSI intensity (max = 1); with ATF4;CEBPG it was 0.965 relative CSI intensity (max = 1); in the assay with ATF4;CEBPA, 1 relative CSI intensity (max = 1); with BATF3;ATF3, 0.00189 relative CSI intensity (max = 1). In addition, the binding signal in the assay with BATF3;ATF4 was 0.00441 relative CSI intensity (max = 1).

CCTGACGTCA: the binding signal with ATF3;CEBPG is 0.0196 relative CSI intensity (max = 1); in the assay with ATF3;CEBPA, 0.18 relative CSI intensity (max = 1); with JUN;CEBPA it was 0.00973 relative CSI intensity (max = 1); with BATF3;CEBPG, 0.00277 relative CSI intensity (max = 1); with BATF3;CEBPA it was 0.00253 relative CSI intensity (max = 1); with ATF3;ATF3, 0.0945 relative CSI intensity (max = 1). Also, the binding signal in the assay with JUNB;CEBPA is 0.00467 relative CSI intensity (max = 1); with BATF;CEBPG it was 0.0162 relative CSI intensity (max = 1); with FOS;CEBPG, 0.0189 relative CSI intensity (max = 1); with JUN;ATF3, 0.177 relative CSI intensity (max = 1); with JUN;JUN, 0.0544 relative CSI intensity (max = 1); in the assay with ATF4;CEBPG it was 0.0346 relative CSI intensity (max = 1). The binding signal is 0.127 relative CSI intensity (max = 1) with ATF4;CEBPA, 0.0219 relative CSI intensity (max = 1) in the assay with ATF4;ATF4, 0.0499 relative CSI intensity (max = 1) with BATF3;ATF3 and 0.0241 relative CSI intensity (max = 1) in the assay with BATF3;ATF4.

ATGACGCAAT: the binding signal is 1 relative CSI intensity (max = 1) with ATF3;CEBPG; 0.754 relative CSI intensity (max = 1) with ATF3;CEBPA; 1 relative CSI intensity (max = 1) with JUN;CEBPG; 0.7 relative CSI intensity (max = 1) with JUN;CEBPA; 0.954 relative CSI intensity (max = 1) in the assay with BATF3;CEBPG; 0.595 relative CSI intensity (max = 1) in the assay with BATF3;CEBPA. In addition, the binding signal was 0.0322 relative CSI intensity (max = 1) with ATF3;ATF3; 1 relative CSI intensity (max = 1) with JUNB;CEBPA; 0.678 relative CSI intensity (max = 1) with BATF;CEBPG; 1 relative CSI intensity (max = 1) in the assay with FOSL1;CEBPG; 0.92 relative CSI intensity (max = 1) with FOS;CEBPG; 0.307 relative CSI intensity (max = 1) with CEBPG;CEBPG. Also, the binding signal with CEBPA;CEBPA is 0.292 relative CSI intensity (max = 1); with JUN;ATF3, 0.267 relative CSI intensity (max = 1); with JUN;JUN, 0.0387 relative CSI intensity (max = 1); with ATF4;CEBPG, 1 relative CSI intensity (max = 1); in the assay with ATF4;CEBPA it was 0.929 relative CSI intensity (max = 1); with BATF3;ATF3, 0.00445 relative CSI intensity (max = 1). Further, in the assay with BATF3;ATF4, the binding signal was 0.00858 relative CSI intensity (max = 1).
